Assay outcomes from PubChem BioAssay.
Sm TGR inh: blocks Schistosoma mansoni thioredoxin glutathione reductase. Q962Y6. purified TGR, DTNB reduction, TNB absorbance 405 nm. Potency, µM (titrated, usually from 114 µM), without a hit: at the top dose activity change, negative = inhibition, usual class: inhibitors. actives 3% (n = 360,000). AID 485364; note: potency is the fitted concentration of half-maximal effect; % is set by controls: 0 for no effect and ±100 for the full control effect; nearly all actives have a fitted effect of over 60% in size
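TGR 20 nM + NADPH 100 uM (dispensed conc.), cpd preinc 15 min RT; start with NADPH (500 uM addition) then DTNB (15 mM addition). Kinetic TNB absorbance, 405 nm filter. Four-parameter Hill fit across titration.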
Giardia FBPA inh: blocks Giardia fructose-bisphosphate aldolase activity; purified Giardia FBPA; Potency, µM (doses to about 59.6 µM), inactives show at the top dose activity, negative = inhibition, usual class: inhibitors; actives 0.71% (n = 290,000); note: potency is the fitted concentration of half-maximal effect; % is set by controls: 0 for no effect and ±100 for the full control effect; nearly all actives have a fitted effect of over 55% in size
Target sequence (A8B2U2 whole entry, looked up): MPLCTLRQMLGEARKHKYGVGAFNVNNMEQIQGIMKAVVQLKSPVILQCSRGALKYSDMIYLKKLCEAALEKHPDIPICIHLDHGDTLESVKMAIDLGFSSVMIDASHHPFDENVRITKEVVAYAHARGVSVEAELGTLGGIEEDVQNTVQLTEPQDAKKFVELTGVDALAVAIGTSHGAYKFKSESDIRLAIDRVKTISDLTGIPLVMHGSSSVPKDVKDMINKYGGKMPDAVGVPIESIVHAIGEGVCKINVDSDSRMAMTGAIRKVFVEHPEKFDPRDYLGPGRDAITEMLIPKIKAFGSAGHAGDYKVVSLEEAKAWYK
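Giardia FBPA (40 nM reagent) was preincubated 10 min at RT with compound (up to 57.5 uM final), then substrate plus GAPDH/TPI/NAD/arsenate coupling system with diaphorase/resazurin was added; resorufin fluorescence (525/598 nm) was read after 20 min.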
Tb PYK inh: inhibitors of Trypanosoma brucei pyruvate kinase | Q57TT1 | TbPYK enzyme, Kinase-Glo Plus ATP luminescence, 45 min | Potency, µM (series often up to 76.8 µM), without a hit: at the highest dose activity, negative = inhibition, hits mostly inhibitors | actives 0.12% (n = 410,000) | AID 624173; note: potency is the fitted concentration of half-maximal effect; % is set by controls: 0 for no effect and ±100 for the full control effect; nearly all actives have a fitted effect of over 50% in size
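Luminescence from Kinase-Glo Plus, added after a 45-minute room-temperature reaction, served as the end-point read-out. The enzyme and substrate were preincubated with compound before ADP (130 uM final) initiated turnover. Concentration-effect curves came from normalized qHTS data.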
CHX counter: affects cycloheximide protein synthesis inhibition readout, counter-screen. cell reporter, cycloheximide protein synthesis inhibition counterscreen. max response, %. actives 12% (n = 300,000). AID 2314; in the data active = max response mostly above about 13%, no sharp cut-off; inactive = mostly below about 14%; note: read at 38.3 µM for the half of the compounds with a filed dose; 0% is about no effect
Shiga inhibitor: inhibitors of Shiga toxin in Vero cells | Vero cells, Shiga toxin protein synthesis inhibition reporter | inhibition, % at 38.7 µM | actives 9.2% (n = 290,000) | AID 2315; in the data active = inhibition mostly above about 28%, no sharp cut-off; inactive = mostly below about 43%; note: 0% is about no effect
LmPK inhibitor: blocks Leishmania mexicana pyruvate kinase activity; actives 0.37% (n = 290,000); purified LmPK, Kinase-Glo ATP luminescence, 1 h; Q27686; AID 1721; Potency, µM (top dose mostly 57.5 µM), for inactives: top-dose activity change, negative = inhibition, actives largely listed as inhibitors; note: potency is the fitted concentration of half-maximal effect; % is set by controls: 0 for no effect and ±100 for the full control effect
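Purified LmPK (0.1 nM) with 0.5 mM PEP and 0.1 mM ADP in imidazole buffer pH 7.2 with MgCl2/KCl, 1 h at room temperature. ATP formed was read by luciferase luminescence and normalized to no-enzyme and uninhibited controls.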
* = called active by the depositor; [ ] = another dose, or the depositor's remark. This excerpt belongs to a sample that is enriched for hits. Unless noted, calls come from the whole dose curve; as a rule, active = well fitted curve in the direction sought with a large enough effect; inconclusive = small, poorly fitted or top-dose-only effect, or another doubt; inactive = no such curve, though single readings can be large; an effect the other way counts as inactive or inconclusive.

`O=C(Nc1nc2ccccc2s1)Nc1ccc(F)cc1F` gave Sm TGR inh -3%, Giardia FBPA inh 1%, Tb PYK inh -5%, CHX counter 53*, Shiga inhibitor 72* and LmPK inhibitor 0%.
Cc1cc2ccccc2n2c(SCC(=O)Nc3cccc(C(F)(F)F)c3)nnc12 was read as Sm TGR inh 0% and Tb PYK inh -1%.
Screening COc1ccc(Nc2oc(-c3cccs3)nc2C#N)cc1 returned Sm TGR inh -2%, Giardia FBPA inh -3%, Tb PYK inh 0%, CHX counter 62*, Shiga inhibitor 146* and LmPK inhibitor 2%.
Screening CC1CC(=O)N(CC(=O)Nc2ccccc2F)c2ccccc2S1(=O)=O (stereo not drawn) returned Sm TGR inh -15%, Giardia FBPA inh -10%, Tb PYK inh -2%, CHX counter -4, Shiga inhibitor -1 and LmPK inhibitor 0%.
`CCCc1ccc(-c2ccc(-c3noc(-c4ccncc4)n3)cc2)nc1` gave Sm TGR inh -17%, Giardia FBPA inh 10%, Tb PYK inh 1%, CHX counter -1, Shiga inhibitor -1 and LmPK inhibitor 7%.
Screening CNc1nnc(-c2ccc(OC)cc2)s1 returned Giardia FBPA inh 2%, Tb PYK inh -3%, CHX counter 33*, Shiga inhibitor 78* and LmPK inhibitor -28%.
Screening CCCSc1ncc(Cl)c(C(=O)Nc2sc3c(c2C(=O)NCC)CCCC3)n1 returned Sm TGR inh 1% and Tb PYK inh -7%.
Screening CCCCN(CCCC)Cc1ccc(C(=O)NN)o1 returned Sm TGR inh 2%, Giardia FBPA inh 1%, Tb PYK inh 2%, CHX counter 7, Shiga inhibitor -7 and LmPK inhibitor 0%.
`O=C(C[n+]1ccc2ccccc2c1)c1ccc2ccc3ccccc3c2c1` gave Tb PYK inh 4%.
CCC(=O)Nc1cccc(-c2csc(-c3ccccc3)n2)c1 was read as Sm TGR inh -1%, Giardia FBPA inh 0%, Tb PYK inh 1%, CHX counter 54*, Shiga inhibitor 62* and LmPK inhibitor -1%.
For C#CCNc1ccncc1S(=O)(=O)NC(=O)NC(C)C the results were Sm TGR inh 22µM*, Giardia FBPA inh -4%, Tb PYK inh -7%, CHX counter -3, Shiga inhibitor -6 and LmPK inhibitor -6%.
For O=C(COc1ccc(CO)cc1Cl)Nc1ccc(F)cc1 the results were Sm TGR inh 2%, Giardia FBPA inh 2%, Tb PYK inh -1%, CHX counter 48*, Shiga inhibitor 58* and LmPK inhibitor 2%.
Screening N/C(=N\OC(=O)CCC1CCCC1)c1ccccc1 returned Sm TGR inh 3%, Giardia FBPA inh 2%, Tb PYK inh -2%, CHX counter 20*, Shiga inhibitor 59 and LmPK inhibitor inconclusive.
Screening COc1ccc(/C=C\C(=O)NCC(=O)N/N=C/c2cccc(OC)c2O)cc1 returned Sm TGR inh -8%, Giardia FBPA inh 4%, Tb PYK inh -19%, CHX counter 14, Shiga inhibitor 12 and LmPK inhibitor -4%.
Screening Cc1ccc2oc(-c3cc(NC(=O)c4ccc5c(c4)OCCO5)cc(C)c3O)nc2c1 returned Sm TGR inh 3% and Tb PYK inh 5%.
Screening COC(=O)CN1C(=O)CSc2ccc(S(=O)(=O)Nc3cccc(Br)c3)cc21 returned Sm TGR inh 0% and Tb PYK inh 1%.
For O=[N+]([O-])c1ccc(S(=O)(=O)Nc2ccc(-c3ccccc3)cc2)cc1 the results were Tb PYK inh -3%.
`CCOc1ccc(NC(=O)Nc2cc(-c3ccccc3)sc2C(=O)OC)cc1` gave Sm TGR inh -17%, Giardia FBPA inh -4%, Tb PYK inh -1%, CHX counter 5, Shiga inhibitor 3 and LmPK inhibitor 0%.
For Cn1ncc(Cl)c1C(=O)Nc1nc2ccc(Cl)cc2s1 the results were Sm TGR inh -5%, Giardia FBPA inh -11%, Tb PYK inh -16%, CHX counter 66*, Shiga inhibitor 56* and LmPK inhibitor -25%.
`Cc1ccccc1CNC(=O)Cc1ccc(NC(=O)N2CCCCc3ccccc32)cc1` gave Sm TGR inh -1% and Tb PYK inh -1%.
For CCc1ccc(NC(=O)[C@H](C)NC(=O)C2CCN(C(=O)[C@@H](NC(=O)OC(C)(C)C)C(C)C)CC2)cc1 the results were Sm TGR inh -2%, Giardia FBPA inh 10%, Tb PYK inh -2%, CHX counter 14*, Shiga inhibitor 53 and LmPK inhibitor 1%.
C#CCN[C@@H]1CCc2ccccc21 was read as Tb PYK inh -4%.
`Cc1[nH]n(-c2ccccc2)c(=O)c1C(c1ccccc1C(=O)O)c1c(C)[nH]n(-c2ccccc2)c1=O` gave Sm TGR inh -1%, Giardia FBPA inh -21%, Tb PYK inh 11%, CHX counter 5, Shiga inhibitor -7 and LmPK inhibitor 3%.
`COc1ccc(NC2=NC(C)(C)CS2)cc1` gave Sm TGR inh 2%, Giardia FBPA inh -10%, Tb PYK inh -28%, CHX counter 28*, Shiga inhibitor 70* and LmPK inhibitor -3%.
Screening CN1CCc2c(sc3c2C(=O)NC(c2cccc(OC(=O)c4cccs4)c2)N3)C1 (stereo not drawn) returned Sm TGR inh -19%, Giardia FBPA inh -26%, Tb PYK inh -10%, CHX counter 45*, Shiga inhibitor 70* and LmPK inhibitor -2%.
Screening COc1cc(OC)cc(C(=O)Nn2cc(C(=O)Nc3c(F)cccc3F)c3ccccc3c2=O)c1 returned Sm TGR inh -9%, Giardia FBPA inh 3%, Tb PYK inh 10%, CHX counter -6, Shiga inhibitor -15 and LmPK inhibitor -8%.
Screening [O][C@H]1[C@@H](O)[C@@H](CO)O[C@@H](O[C@@H]2[C@@H]3OC[C@H]2O[C@H](O[C@@H]2[C@@H](O)[C@H](C[C@@H]4[C@@H]5OC[C@H]4O[CH][C@@H]5O)O[C@H](CO)[C@@H]2OS(=O)(=O)O)[C@@H]3OS(=O)(=O)O)[C@@H]1O returned Giardia FBPA inh 0%, CHX counter -13 and Shiga inhibitor 19.
CN(C)S(=O)(=O)c1cccc(-c2cn3cc(Cl)ccc3n2)c1 was read as Sm TGR inh 2%, Giardia FBPA inh -13%, Tb PYK inh 1%, CHX counter 28*, Shiga inhibitor 20 and LmPK inhibitor 1%.
Screening COc1cccc(/C=N/NC(=O)c2cnccn2)c1O returned Sm TGR inh -2%, Giardia FBPA inh 17%, Tb PYK inh -2%, CHX counter 37*, Shiga inhibitor 89* and LmPK inhibitor -21%.
For CCN(Cc1ccccc1)C(=O)CN1C(=O)COc2ccc(S(=O)(=O)N(CC)CC)cc21 the results were Sm TGR inh -7% and Tb PYK inh -7%.
`COc1ccc(-c2csc(NC(=O)CCNC(=O)c3ccco3)n2)cc1` gave Tb PYK inh -4%.
Screening CCNC(=O)Oc1ccc[nH]c1=O returned Sm TGR inh inconclusive, Giardia FBPA inh 4µM*, Tb PYK inh 7%, CHX counter -8, Shiga inhibitor -6 and LmPK inhibitor -4%.
For COc1ccc2oc(=O)c(C(=O)n3ccc(C)n3)cc2c1 the results were Sm TGR inh 1%, Giardia FBPA inh 5%, Tb PYK inh 0%, CHX counter 2, Shiga inhibitor -14 and LmPK inhibitor -5%.
`COc1ccc(NC2=NCC(C)S2)cc1` (stereo not drawn) gave Sm TGR inh 9%, Giardia FBPA inh 7%, Tb PYK inh 5%, CHX counter 17*, Shiga inhibitor 18 and LmPK inhibitor 8%.
CCOc1ccc(/C=C/c2nc(C#N)c(N3CCN(CC)CC3)o2)cc1 was read as Sm TGR inh 0% and Tb PYK inh -1%.
`CCOP(=O)(OCC)C(NC(=O)Cc1ccccc1)C(Cl)(Cl)Cl` (stereo not drawn) gave Sm TGR inh 2%, Giardia FBPA inh 5%, Tb PYK inh 4%, CHX counter -3, Shiga inhibitor -4 and LmPK inhibitor 4%.
COc1ccc(OC)c(S(=O)(=O)N2CCC(n3c(C)nc4cccnc43)CC2)c1 was read as Sm TGR inh 6% and Tb PYK inh 1%.
